Outcome and AC50 data for 7 compounds are collected here from PubChem BioAssay (EPA / NIEHS).

The nature of assay [1]: ATG_GLI_CIS: Attagene CIS-FACTORIAL HepG2 Assay for human Zinc Finger Protein GLI1 (AID 2282945). The conditions noted are these: HepG2, Attagene cis-factorial reporter mRNA, GLI element; actives raise or lower the signal. The method, boiled down:
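Bidirectional curve fits relative to DMSO, using reporter mRNA levels from RT-PCR plus capillary electrophoresis. Cells were HepG2 transiently carrying cis-regulated reporter constructs, harvested 24 h after dosing.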

Assay [2] is described as follows: ATG_ISRE_CIS: Attagene CIS-FACTORIAL HepG2 Assay for human Interferon Regulatory Factor 1 (IRF1) binding to an Interferon-Stimulated Response Element (ISRE) (AID 2282948). Conditions: HepG2 ISRE cis-reporter (Attagene), mRNA transcription readout; actives raise or lower the signal. The method, boiled down: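 Endogenous transcription factor activity read as reporter transcript abundance via RT-PCR and capillary electrophoresis. HepG2 cells transiently transfected, 24 h chemical exposure. Gain or loss fitted against DMSO baseline.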

The nature of assay [3]: ATG_M_32_CIS: Attagene CIS-FACTORIAL HepG2 Assay for M32 Transcription Factor (Internal Marker) (AID 2282949).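 Further: background control marker of the multiplexed CIS panel rather than a real target.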 The conditions noted are these: HepG2 Attagene cis-factorial M32 reporter, mRNA; actives raise or lower the signal. Summed up: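 Using DMSO as baseline, bidirectional curve fits were applied to reporter mRNA signals. These came from transiently transfected HepG2 cells exposed for 24 h, with RNA analysed by RT-PCR, FAM primer extension, HpaI digestion and CE.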

Assay [4] concerns the target Hypoxia-inducible factor 1-alpha (Homo sapiens) (UniProt Q16665). As to the kind of experiment: ATG_HIF1a_CIS: Attagene CIS-FACTORIAL HepG2 Assay for human Hypoxia Inducible Factor 1 (HIF1A) (AID 2282951). Conditions: HepG2 Attagene cis-factorial HIF1a reporter transcription; actives raise or lower the signal. The method, boiled down:
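Endogenous-TF cis reporter readout, human HepG2 cells, 24 h incubation; mRNA detected via RT-PCR and capillary electrophoresis fluorescence; DMSO-normalised bidirectional fitting.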

For assay [5], the target named is Hepatocyte nuclear factor 6 (Homo sapiens) (UniProt Q9UBC0). Description: ATG_HNF6_CIS: Attagene CIS-FACTORIAL HepG2 Assay for human Hepatocyte Nuclear Factor 6 (HNF6) (AID 2282952). The conditions noted are these: HepG2 Attagene cis-factorial HNF6 reporter transcription; actives raise or lower the signal. The method, boiled down: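 Using cis-element reporters in HepG2 liver cells, the assay tracks endogenous factor-driven transcription 24 h post-dosing. Signal comes from 6-FAM-labelled, HpaI-digested RT-PCR fragments, with gain or loss scored against DMSO.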
Sequence of Hepatocyte nuclear factor 6 (Homo sapiens) (Q9UBC0 whole entry, looked up, the tested form may be a part): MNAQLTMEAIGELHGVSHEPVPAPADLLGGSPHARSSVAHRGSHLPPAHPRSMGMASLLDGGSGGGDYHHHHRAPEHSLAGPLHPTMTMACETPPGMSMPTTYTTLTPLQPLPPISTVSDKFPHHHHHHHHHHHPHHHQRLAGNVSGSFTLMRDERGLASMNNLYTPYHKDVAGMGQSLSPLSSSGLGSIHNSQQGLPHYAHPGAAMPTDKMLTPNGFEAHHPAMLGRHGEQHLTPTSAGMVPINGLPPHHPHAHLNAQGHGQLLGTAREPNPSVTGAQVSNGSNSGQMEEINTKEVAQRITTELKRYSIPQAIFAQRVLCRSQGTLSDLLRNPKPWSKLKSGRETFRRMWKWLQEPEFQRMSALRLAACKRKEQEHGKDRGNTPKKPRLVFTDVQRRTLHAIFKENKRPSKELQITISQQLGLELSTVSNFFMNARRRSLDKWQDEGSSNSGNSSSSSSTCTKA

Assay [6] deals with Heat shock factor protein 1 (Homo sapiens) (UniProt Q00613). As to the kind of experiment: ATG_HSE_CIS: Attagene CIS-FACTORIAL HepG2 Assay for human Heat Shock Transcription Factor 1 (HSE) (AID 2282953). Conditions: HepG2 HSE cis-reporter, Attagene RNA transcription; actives raise or lower the signal. Summed up:
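After a 24 h incubation with test chemical, transfected HepG2 cells were harvested for RNA; reporter transcripts were measured by RT-PCR and capillary electrophoresis. Values reflect gain or loss of signal relative to DMSO.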

Assay [7] in a line: ATG_MRE_CIS: Attagene CIS-FACTORIAL HepG2 Assay for human Metal Responsive Element (MRE) (AID 2282954). The conditions noted are these: HepG2 MRE cis-reporter transcription, Attagene multiplex; actives raise or lower the signal. Summed up: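 Multiplexed cis-reporter assay in human HepG2 liver cells, 24 h incubation with test chemical. Reporter transcripts measured by RT-PCR and capillary electrophoresis; values from bidirectional curve fitting versus DMSO.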

Assay [8] is described as follows: ATG_PBREM_CIS: Attagene CIS-FACTORIAL HepG2 Assay for human Phenobarbital-responsive Enhancer Module (PBREM) (AID 2282955). The conditions noted are these: HepG2 PBREM cis-reporter, Attagene multiplexed transcription; actives raise or lower the signal. Summed up:
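Readout: reporter mRNA, fluorescent RT-PCR fragments separated by capillary electrophoresis. System: HepG2 transiently transfected with cis-regulated reporter units. Exposure: 24 h. Analysis: bidirectional, DMSO baseline.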

Assay [9] addresses Paired box protein Pax-6 (Homo sapiens) (UniProt P26367). Description: ATG_Pax6_CIS: Attagene CIS-FACTORIAL HepG2 Assay for human Paired Box 6 (PAX6) (AID 2282956). Conditions: HepG2 CIS-FACTORIAL PAX6 reporter transcription, RNA readout; actives raise or lower the signal. Summed up: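 Read-out is reporter transcript level, measured by RT-PCR with fluorescent primer extension and capillary electrophoresis after 24 h dosing of transfected HepG2 cells. Activity in either direction fitted relative to DMSO control.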

Assay [10] can be described thus: ATG_PXRE_CIS: Attagene CIS-FACTORIAL HepG2 Assay for human Pregnane X Receptor Element (PXRE) (AID 2282957). Conditions: HepG2 Attagene CIS-FACTORIAL PXRE reporter, mRNA; actives raise or lower the signal. The method, boiled down:
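Using HepG2 transfected with multiple reporter transcription units, endogenous factor-driven transcription was scored as reporter mRNA after 24 h exposure.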

Assay [11] in a line: ATG_RORE_CIS: Attagene CIS-FACTORIAL HepG2 Assay for human RAR-related Orphan Receptor Element (RORE) (AID 2282959). Conditions: HepG2 Attagene cis-factorial RORE reporter, mRNA; actives raise or lower the signal. The method, boiled down: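 Measured here: transcript induction of a cis-regulated reporter in HepG2 cells transiently transfected via FuGene 6. After 24 h, RNA was processed by RT-PCR and fluorescent capillary electrophoresis; DMSO defined baseline activity.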

Assay [12] can be described thus: ATG_Sox_CIS: Attagene CIS-FACTORIAL HepG2 Assay for human SRY-box transcription factor (SOX) (AID 2282960). Conditions: HepG2 Attagene cis-factorial SOX reporter, mRNA; actives raise or lower the signal. Summed up: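 Using transiently transfected HepG2 cells, reporter transcription driven by cis elements was assessed 24 h after dosing. Signal was fluorescence of capillary-separated RT-PCR products, with DMSO defining baseline activity.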

Assay [13] addresses Transcription factor Sp1 (Homo sapiens) (UniProt P08047). As to the kind of experiment: ATG_Sp1_CIS: Attagene CIS-FACTORIAL HepG2 Assay for human Specificity Protein 1 (Sp1) (AID 2282961). Conditions: HepG2 Sp1 cis-reporter transcription, actives raise or lower the signal. Summed up:
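After transient transfection of HepG2 cells with cis-promoter reporter units and 24 h chemical treatment, reporter transcripts were quantified by RT-PCR and capillary electrophoresis fluorescence. Gain- and loss-of-signal fitted against DMSO.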

Assay [14] is described as follows: ATG_SREBP_CIS: Attagene CIS-FACTORIAL HepG2 Assay for human Sterol Regulatory Element Binding (SREBP) (AID 2282962). Conditions: HepG2 Attagene cis-factorial SREBP reporter, mRNA; actives raise or lower the signal. The method, boiled down: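 Endogenous SREBP activity read as cis-element-driven reporter transcript in transiently transfected HepG2, 24 h post-dosing; quantified via RT-PCR plus capillary electrophoresis of fluorescent fragments. Gain or loss of signal fitted relative to DMSO baseline.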

Assay [15] can be described thus: ATG_TA_CIS: Attagene CIS-FACTORIAL HepG2 Assay for human TA Basal Promoter (AID 2282964). The conditions noted are these: HepG2 Attagene CIS-factorial TA basal promoter reporter; actives raise or lower the signal. Summed up: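 Multiplexed mRNA reporter assay, HepG2, 24 h. Reporter cDNA amplified, 6-FAM primer-extended, HpaI-cut, CE-sized; DMSO = negative control and baseline.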

Assay [16] can be described thus: ATG_PPRE_CIS: Attagene CIS-FACTORIAL HepG2 Assay for human Peroxisome Proliferator-activated Response Element (PPRE) (AID 2282958). Conditions: HepG2 PPRE cis-element reporter, Attagene transcription factor profiling; actives raise or lower the signal. The method, boiled down: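 After human HepG2 hepatoma cells were transiently transfected with cis-promoter reporter constructs, they were exposed to test chemicals for 24 hours. Reporter RNA was then reverse-transcribed, PCR-amplified, FAM-labeled, HpaI-digested and quantified by capillary electrophoresis.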

The nature of assay [17]: ATG_GRE_CIS: Attagene CIS-FACTORIAL HepG2 Assay for human Glucocorticoid Response Elements (GRE) (AID 2282947). The conditions noted are these: HepG2 GRE cis-reporter, Attagene multiplex mRNA; actives raise or lower the signal. Summed up:
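Multiplexed cis-reporter mRNA induction, HepG2, 24 h post-dose. RT-PCR, FAM-labelled, HpaI-digested amplicons by CE. Bidirectional fit vs DMSO.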

Assay [18] addresses Signal transducer and activator of transcription 3 (Homo sapiens) (UniProt P40763). As to the kind of experiment: ATG_STAT3_CIS: Attagene CIS-FACTORIAL HepG2 Assay for human Signal Transducer and Activator of Transcription 3 (STAT3) (AID 2282963). The conditions noted are these: HepG2, Attagene cis-factorial STAT3 reporter transcription; actives raise or lower the signal. Summed up:
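Cis-factorial format: endogenous transcription factors in HepG2 drive transfected reporter units. After 24 h treatment, reporter RNA was reverse-transcribed, amplified, FAM-labelled and HpaI-digested before CE analysis; activity scored in both directions against DMSO.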

Assay [19] is described as follows: ATG_M_06_CIS: Attagene CIS-FACTORIAL HepG2 Assay for M06 Transcription Factor (Internal Marker) (AID 2282950). The conditions noted are these: HepG2 Attagene CIS-FACTORIAL M06 internal marker reporter; actives raise or lower the signal. The method, boiled down: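 Fluorescence-labelled RT-PCR products from cis-promoter reporter units, cut with HpaI and resolved by capillary electrophoresis, give the signal. Cells are human HepG2, dosed for 24 h. Serves as background control, fitted relative to DMSO.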

Where “and” joins values, the source holds several entries; their conditions need not be identical. Identical values can stand only once. A structure can be active in one record and inactive in another. Calls of active or inactive are those of the source. How the source made its calls: active means hit-call score of the fitted dose curve at least 0.9, where 1 is the maximum; inactive means score below 0.9.

Sequence of Transcription factor Sp1 (Homo sapiens) (P08047 whole entry, looked up): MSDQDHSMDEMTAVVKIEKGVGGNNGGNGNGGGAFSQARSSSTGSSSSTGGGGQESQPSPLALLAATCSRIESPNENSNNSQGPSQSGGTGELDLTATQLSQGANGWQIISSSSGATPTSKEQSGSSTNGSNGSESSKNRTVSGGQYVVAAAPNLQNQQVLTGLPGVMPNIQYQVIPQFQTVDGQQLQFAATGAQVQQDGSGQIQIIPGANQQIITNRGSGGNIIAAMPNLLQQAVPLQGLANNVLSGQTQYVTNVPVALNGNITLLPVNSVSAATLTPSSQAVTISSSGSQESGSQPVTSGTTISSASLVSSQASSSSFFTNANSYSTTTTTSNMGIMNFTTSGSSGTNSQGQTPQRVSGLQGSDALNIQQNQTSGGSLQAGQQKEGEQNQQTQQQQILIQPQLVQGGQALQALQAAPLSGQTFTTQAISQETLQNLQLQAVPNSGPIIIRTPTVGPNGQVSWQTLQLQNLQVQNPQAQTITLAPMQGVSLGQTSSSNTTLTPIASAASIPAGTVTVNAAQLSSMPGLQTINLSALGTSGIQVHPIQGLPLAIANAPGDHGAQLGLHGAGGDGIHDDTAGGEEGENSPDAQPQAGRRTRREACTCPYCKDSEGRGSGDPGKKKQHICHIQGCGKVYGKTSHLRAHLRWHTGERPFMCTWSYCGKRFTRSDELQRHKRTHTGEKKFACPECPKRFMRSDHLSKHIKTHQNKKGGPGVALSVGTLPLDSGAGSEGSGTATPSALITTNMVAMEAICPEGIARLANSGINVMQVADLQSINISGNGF
Sequence of Paired box protein Pax-6 (Homo sapiens) (P26367 whole entry, looked up): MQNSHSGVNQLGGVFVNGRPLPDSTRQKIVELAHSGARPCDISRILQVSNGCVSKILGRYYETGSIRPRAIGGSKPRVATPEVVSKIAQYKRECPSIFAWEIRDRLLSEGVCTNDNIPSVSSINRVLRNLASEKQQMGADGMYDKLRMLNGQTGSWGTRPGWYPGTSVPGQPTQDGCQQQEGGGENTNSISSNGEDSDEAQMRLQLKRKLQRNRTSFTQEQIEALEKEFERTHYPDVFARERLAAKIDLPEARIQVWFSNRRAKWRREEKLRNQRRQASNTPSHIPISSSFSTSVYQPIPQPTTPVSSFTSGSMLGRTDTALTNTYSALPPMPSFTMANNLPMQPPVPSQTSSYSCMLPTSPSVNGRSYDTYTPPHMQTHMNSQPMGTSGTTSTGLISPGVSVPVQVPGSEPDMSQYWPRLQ
Sequence of Hypoxia-inducible factor 1-alpha (Homo sapiens) (Q16665 whole entry, looked up): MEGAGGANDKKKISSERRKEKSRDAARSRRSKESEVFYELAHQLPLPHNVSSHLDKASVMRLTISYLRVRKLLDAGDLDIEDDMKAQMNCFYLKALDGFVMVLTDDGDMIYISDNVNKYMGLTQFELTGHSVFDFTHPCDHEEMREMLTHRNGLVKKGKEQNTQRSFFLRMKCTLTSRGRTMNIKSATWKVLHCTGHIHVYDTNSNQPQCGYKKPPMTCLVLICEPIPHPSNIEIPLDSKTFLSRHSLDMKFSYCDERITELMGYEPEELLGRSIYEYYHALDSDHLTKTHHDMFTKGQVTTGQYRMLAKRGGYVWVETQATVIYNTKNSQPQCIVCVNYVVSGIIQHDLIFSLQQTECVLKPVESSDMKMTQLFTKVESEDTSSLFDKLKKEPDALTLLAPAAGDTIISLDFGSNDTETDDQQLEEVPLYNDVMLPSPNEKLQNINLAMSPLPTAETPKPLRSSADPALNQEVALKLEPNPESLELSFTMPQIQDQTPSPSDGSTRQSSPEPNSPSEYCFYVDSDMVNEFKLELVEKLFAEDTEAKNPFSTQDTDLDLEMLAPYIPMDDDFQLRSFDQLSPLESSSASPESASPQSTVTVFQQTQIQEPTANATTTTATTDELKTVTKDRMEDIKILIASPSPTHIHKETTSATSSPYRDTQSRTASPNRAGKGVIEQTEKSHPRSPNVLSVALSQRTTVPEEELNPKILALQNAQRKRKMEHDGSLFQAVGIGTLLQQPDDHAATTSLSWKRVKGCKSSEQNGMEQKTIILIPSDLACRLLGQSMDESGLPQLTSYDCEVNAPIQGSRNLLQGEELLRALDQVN
Sequence of Heat shock factor protein 1 (Homo sapiens) (Q00613 whole entry, looked up): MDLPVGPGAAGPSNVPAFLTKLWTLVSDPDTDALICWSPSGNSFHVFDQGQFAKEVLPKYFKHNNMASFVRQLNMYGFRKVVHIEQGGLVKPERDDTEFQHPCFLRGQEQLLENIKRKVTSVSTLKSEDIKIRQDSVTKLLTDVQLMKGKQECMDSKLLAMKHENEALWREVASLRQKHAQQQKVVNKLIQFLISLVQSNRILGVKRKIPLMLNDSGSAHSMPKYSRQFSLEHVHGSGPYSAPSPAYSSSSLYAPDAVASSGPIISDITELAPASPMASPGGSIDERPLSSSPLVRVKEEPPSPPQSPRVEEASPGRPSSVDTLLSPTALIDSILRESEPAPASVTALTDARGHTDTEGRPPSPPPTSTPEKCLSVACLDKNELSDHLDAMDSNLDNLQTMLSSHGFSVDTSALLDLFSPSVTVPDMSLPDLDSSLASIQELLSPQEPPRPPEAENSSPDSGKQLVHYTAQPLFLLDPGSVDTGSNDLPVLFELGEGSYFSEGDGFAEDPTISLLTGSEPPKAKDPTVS
Sequence of Signal transducer and activator of transcription 3 (Homo sapiens) (P40763 whole entry, looked up): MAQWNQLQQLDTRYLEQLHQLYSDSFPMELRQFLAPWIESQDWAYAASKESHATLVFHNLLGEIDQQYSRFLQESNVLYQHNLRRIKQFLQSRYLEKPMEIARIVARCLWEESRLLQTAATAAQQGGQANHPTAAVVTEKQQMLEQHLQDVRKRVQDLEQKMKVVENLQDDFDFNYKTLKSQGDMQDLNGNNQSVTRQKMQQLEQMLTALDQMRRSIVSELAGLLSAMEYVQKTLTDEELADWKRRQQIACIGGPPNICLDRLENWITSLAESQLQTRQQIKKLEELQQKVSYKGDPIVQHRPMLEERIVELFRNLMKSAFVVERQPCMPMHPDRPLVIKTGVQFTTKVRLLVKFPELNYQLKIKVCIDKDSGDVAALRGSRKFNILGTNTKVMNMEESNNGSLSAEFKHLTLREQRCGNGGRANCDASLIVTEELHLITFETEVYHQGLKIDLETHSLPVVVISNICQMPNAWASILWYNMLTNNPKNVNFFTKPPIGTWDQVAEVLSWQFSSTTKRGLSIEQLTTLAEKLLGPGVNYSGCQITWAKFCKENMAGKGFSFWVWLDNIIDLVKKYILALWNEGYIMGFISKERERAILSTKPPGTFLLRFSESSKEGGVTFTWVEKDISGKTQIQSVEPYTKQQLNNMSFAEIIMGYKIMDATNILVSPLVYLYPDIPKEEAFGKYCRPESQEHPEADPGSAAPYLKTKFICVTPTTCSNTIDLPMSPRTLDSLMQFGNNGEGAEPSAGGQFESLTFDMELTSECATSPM

For `CC(C)(C)C(O)C(Oc1ccc(Cl)cc1)n1cncn1` (centres undefined), the outcome in assay [1], in [2], in [3], in assay [4], in [5] and in [6] was inactive. The call in assay [7], in assay [8], in [9], in assay [11], in [12] and in assay [13] was inactive. Also, the compound was called inactive in assay [14] and in assay [15]. The AC50 was 7.83 µM (active) in [7]; 2.82 µM (active) and 5.04 µM (active) and 7.04 µM (active) in assay [8]; 1.27 µM (active) [middle of 6 runs] in assay [10]; 48.7 µM (active) and 23.2 µM (active) and 24 µM (active) in assay [14].

Take `CCOC1Oc2ccc(OS(C)(=O)=O)cc2C1(C)C` (centres undefined): the call in assay [1], in assay [2], in [3], in assay [4], in assay [5] and in [9] was inactive. The compound was called inactive in assay [11], in [12], in assay [13], in assay [14] and in assay [15]. In addition, the AC50 in assay [7] was 50 µM (active); in assay [8], 34 µM (active); in assay [10], 5.08 µM (active); in [16] it was 30.8 µM (active).

For `N#CN`, the call in assay [1], in assay [17], in assay [2], in [3], in assay [4] and in assay [5] was inactive. Moreover, the compound was called inactive in assay [6], in [7], in [8], in assay [9], in assay [10] and in [16]. The compound was classed as inactive in assay [11], in assay [12], in [13], in assay [14], in [18] and in assay [15].

With `O=C(O)COc1ccc(Cl)cc1Cl`, the call in assay [1], in assay [17], in assay [2], in [3], in assay [19] and in assay [4] was inactive. For the same compound, the call in assay [5], in assay [7], in [9], in [10], in [12] and in assay [13] was inactive. Besides, the compound was called inactive in assay [14] and in assay [15].

Regarding `C#CCN1C(=O)COc2cc(F)c(N3C(=O)C4=C(CCCC4)C3=O)cc21`, the compound was called inactive in assay [1], in [17], in [2], in [3], in assay [4] and in [5]. Besides, the call in assay [6], in assay [7], in assay [8], in [9], in [12] and in assay [13] was inactive. For the same compound, the outcome in assay [14] and in [18] was inactive. In addition, the AC50 in [10] is 23.8 µM (active); in assay [16] it was 12.5 µM (active).

As to `O=C(O)CCCOc1ccc(Cl)cc1Cl`, the result in assay [1], in assay [2], in [3], in assay [19], in [4] and in assay [5] was inactive. Also, the compound was classed as inactive in [6], in assay [7], in assay [8], in assay [9], in assay [10] and in assay [16]. In addition, the compound was classed as inactive in [11], in assay [12], in [13] and in [14]. Besides, the AC50 is 27.1 µM (active) in assay [10] and 22.9 µM (active) in assay [16].

As to `COP(=O)(OC)OC=C(Cl)Cl`, the call in [1], in assay [3], in assay [19], in [4], in assay [5] and in assay [6] was inactive. Besides, the compound was classed as inactive in assay [9], in assay [11], in assay [12], in [13] and in assay [14]. In addition, the AC50 in assay [2] is 50 µM (active); in assay [7], 36.7 µM (active); in assay [10] it was 21.8 µM (active); in [16], 22.9 µM (active).

In general, AC50 refers to the concentration at which the activity in the assay is half-maximal.
